Bioassay records as filed in PubChem.
TGFb inhibitor: inhibitors of TGF-b signaling; Potency, µM (titrated, usually from 46.1 µM), inactives show at the highest dose activity, negative = inhibition, usual class: inhibitors; hit rate 1.2% among 410,000; AID 588855; HepG2 CAGA-GFP TGF-b/SMAD3 reporter, GFP fluorescence, 18 h; TGF-beta stimulated, 500 pg/mL final; further: on the % scale 0 is the no-effect control and ±100 the full control effect; nearly all actives have a fitted effect of over 65% in size
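Smad-responsive CAGA-GFP expression was quantified in HEPG2 cells exposed to compounds and 500 pg/mL final TGF-beta for 18 h at 37 degrees C; unstimulated wells defined full inhibition.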
TDP1 cell CPT: DT40-hTDP1 cell growth loss with CPT | Potency, µM (doses to about 46.2 µM), for the others: at the top dose activity change, negative = growth inhibition, hits mostly inhibitors | chicken DT40 Tdp1-/-;hTDP1 cells + 20 nM CPT, ATP luminescence, 48 h | AID 686979 | hit rate 12% among 420,000; further: on the % scale 0 is the no-effect control and ±100 the full control effect; nearly all actives have a fitted effect of over 55% in size
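Cell growth measured by CellTiter-Glo luminescence after a minimum 48 h, 37 C compound exposure with 20 nM CPT in Tdp1-knockout DT40 cells stably expressing hTDP1, seeded 400/well; qHTS titration format.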
HepG2 tox: HepG2 cytotoxicity, counter-screen for TGF-b inhibitors; hit rate 0.76% among 410,000; HepG2 CAGA-GFP viability, ATP luminescence, 18 h; Potency, µM (doses to about 46.1 µM), without a hit: at the top dose activity change, negative = cytotoxicity, hits mostly cytotoxic; AID 588856
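CellTiter-Glo luminescence gave cytotoxicity after 18 hours at 37 degrees C. The cells were HepG2 CAGA-GFP in 1% FBS DMEM, stimulated with 500 pg/mL TGF-beta after compound addition. %Activity was normalised to no-cell wells (complete cell-killing) and DMSO (no toxicity), and curves were fitted and classified.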
TDP1 cell noCPT: qHTS for Inhibitors of human tyrosyl-DNA phosphodiesterase 1 (TDP1): qHTS in cells in absence of CPT | DT40 Tdp1-/- hTDP1 cells, no CPT, ATP luminescence, 48 h | Potency, µM (titrated, usually from 46.2 µM), for inactives: at the highest dose activity change, negative = growth inhibition, actives largely listed as inhibitors | hit rate 15% among 420,000 | AID 686978, 2013; further: on the % scale 0 is the no-effect control and ±100 the full control effect; nearly all actives have a fitted effect of over 55% in size
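Cells were dispensed at 400 per well, compounds added by pin tool, plates incubated ≥48 hr at 37 °C, then CellTiter-Glo added for 30 min at room temperature before luminescence reading. Line: DT40 Tdp1-/- complemented with hTDP1; camptothecin omitted.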
HT1080NT lethal: kills 2HG-producing HT-1080-NT fibrosarcoma cells | HT-1080-NT fibrosarcoma viability, CellTiter-Glo ATP luminescence, 48 h | Potency, µM (highest dose often 46.1 µM), for inactives: at the top dose activity, negative = less viability, hits mostly cytotoxic | hit rate 1.6% among 360,000 | AID 686970;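 further: NT is the 2HG producing partner of a matched IDH1 knockdown line; 0% = DMSO-treated cells and -100% = media-only wells without cells; nearly all actives have a fitted effect of over 55% in size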
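Toxicity toward the 2HG-producing NT line was scored as %Activity, normalised to DMSO and no-cell wells, from CellTiter-Glo luminescence after 48 hours' treatment.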
HT1080 IDH1KD tx: toxicity to HT-1080 IDH1 knockdown cells (counter line). HT-1080 IDH1 knockdown viability, ATP luminescence, 48 h. Potency, µM (highest dose often 46.1 µM), inactives show at the highest dose activity, negative = toxicity, actives largely listed as cytotoxic. hit rate 2% among 360,000. AID 686971;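 further: 0% = DMSO wells and -100% = cell-free medium wells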
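Knockdown cells (IDH1KD HT-1080) received compounds 2 h after plating at 750 cells/well and were kept 48 h at 37 °C in 5% FBS RPMI. A CellTiter-Glo luminescence read gave % activity for curve fitting.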
* marks the source's active call; other numbers are inactive results; ? = inconclusive; · = no result given; [ ] = dose if it differs, or a comment. Sampled rows, rich in hits. Any-hit rate of the full collection: about 17%. The call rests on the fitted dose curve; in most records, active means well fitted curve in the direction sought with a large enough effect; inconclusive means small, poorly fitted or top-dose-only effect, or another doubt; inactive means no such curve, though single readings can be large; an effect the other way counts as inactive or inconclusive. Potency means the concentration at half of the fitted maximal effect.

SMILES | TGFb inhibitor | TDP1 cell CPT | HepG2 tox | TDP1 cell noCPT | HT1080NT lethal | HT1080 IDH1KD tx
CC(=O)N(Cc1c(C)nn(-c2ccccc2)c1Cl)c1ccc(Cl)cc1 | 2% | ? | -45% | ? | -1% | -10%
CCC(=O)Nc1nc2ccccc2n1Cc1ccc(C)cc1 | 0% | 12µM* | -45% | 10µM* | ? | -20%
CCc1ccc(N2C(=O)CN(Cc3cc(OC)c(OC)c(OC)c3)C2=S)cc1 | ? | 16µM* | 4% | 23µM* | -13% | -9%
CC(C)CNC(=O)c1oc2ccccc2c1COc1ccccc1 | -21% | -25% | -20% | ? | 8% | 0%
COc1ccc(NC(=O)c2c(NCc3cccc(F)c3)sc3c2CCC3)c(OC)c1 | -19% | 13µM* | -34% | 10µM* | · | ·
Cc1cc(C)cc(N(C(=O)c2snc(C(N)=O)c2N)C(C(=O)NCC2CCCO2)c2ccc(C)o2)c1 (stereo unspecified) | 8% | ? | 2% | 21µM* | -8% | -7%
Cc1ccc(NC(=O)CCC(=O)N2Cc3ccccc3Oc3ncccc32)cc1F | -1% | -12% | -8% | ? | · | ·
O=[N+]([O-])c1cc(CN2CCN(c3cccc(C(F)(F)F)c3)CC2)c2cccnc2c1O | -23% | 0.92µM* | -7% | 1.5µM* | ? | ?
CCOc1ccccc1N1CCN(CC(=O)NC(C)c2ccccc2)CC1 (stereo unspecified) | 11% | 2% | 2% | -21% | 8% | 6%
COc1cccc(/C=N/Nc2ncnc3c2[nH]c2ccc(C)cc23)c1OC | ? | 2.1µM* | 4% | 5.8µM* | -11% | -1%
COc1ccccc1S(=O)(=O)Nc1ccc2nc(C)sc2c1 | -6% | 2.6µM* | -7% | 21µM* | 1% | -8%
O=C(c1ccoc1)N1CCN(c2cc(-c3ccncc3)nc3cc(-c4cccc(Cl)c4)nn23)CC1 | 22% | 13µM* | 5% | 5.8µM* | 0% | 1%
O=C(CNC(=O)c1ccccc1)NCC(=O)OCC(=O)c1cccc2ccccc12 | -8% | 3% | 0% | -6% | · | ·
COc1ccc(N)cc1-n1c(C)ccc1C | 6% | 7.3µM* | -5% | -24% | -11% | -19%
CC(C)(C)c1ccc(NC(=O)COC(=O)C2(C)CC2(Cl)Cl)cc1 (stereo unspecified) | -20% | ? | -47% | 23µM* | -15% | -11%
CN(C)c1ccc(/C=C/c2cc(Cl)nc3ccccc23)cc1 | ? | ? | -16% | -29% | · | ·
Cc1ccccc1NC(=O)c1c(C)oc2ccc(O)c(CN(C)Cc3ccccc3)c12 | ? | 8.2µM* | -45% | 6.5µM* | · | ·
Cc1cccc(-c2nnc3n(CCc4ccccc4)c(=O)c4ccccc4n23)c1 | ? | ? | -14% | 26µM* | · | ·
Cc1ccc(CNC2CCCCC2)s1 | 10% | 4% | -1% | -4% | 1% | 3%
CC(Sc1ccsc1[N+](=O)[O-])C(=O)NCCc1ccc(Cl)cc1 (stereo unspecified) | -7% | ? | -5% | ? | -3% | -5%
Cc1ccc(NC(=O)C2CCN(c3nnc(C)c4c(C)n(-c5ccccc5)nc34)CC2)c(Cl)c1 | ? | 13µM* | -19% | ? | · | ·
CN(C)C(=O)c1cccc(-c2cnc3c(NC=O)cc(-c4ccccc4F)cn23)c1 | ? | ? | -6% | 18µM* | -4% | -17%
CC(C)(C)OC(=O)NCc1ccc(CNC(=O)c2nc[nH]c2C(=O)N2CCN(C(=O)OC(C)(C)C)CC2)cc1 | ? | ? | -3% | 18µM* | -3% | 2%
CCOC(=O)[C@]12CCC=C1N(CCC1=CCCCC1)C(=O)[C@H](CC(=O)NCCC(C)C)C2 | · | ? | · | 16µM* | 5% | -15%
COCCCNC(=O)CCc1c(C)nc2c(c(C)nn2-c2ccccc2)c1C | -1% | -18% | -2% | -13% | -3% | -1%
SMILES | TGFb inhibitor | TDP1 cell CPT | HepG2 tox | TDP1 cell noCPT | HT1080NT lethal | HT1080 IDH1KD tx
CC(=O)Nc1c(Br)cc2c(c1Br)C(=O)c1ccccc1-2 | 1% | -1% | 2% | -4% | 7% | 2%
COc1cc2c(C(=O)N3CCN(c4ccc(F)cc4)CC3)cn(CC(C)C)c(=O)c2cc1OC | ? | ? | -9% | ? | · | ·
CCc1ccc(S(=O)(=O)c2nnn3c2nc(N2CCC(C)CC2)c2cc(Cl)ccc23)cc1 | 1% | 18µM* | 7% | 10µM* | · | ·
COc1ccc(-c2nc3cccc(C)n3c2Nc2ccc(C)cc2)cc1 | · | 20µM* | · | 13µM* | -23% | -26%
CCN(CC)C(=O)[C@H]1C[C@H](CC(=O)NCCCn2ccnc2)C(=O)N2CCc3c([nH]c4cc(-c5ccco5)ccc34)[C@]12C | -4% | 4% | -12% | ? | -1% | -1%
CCN1CCN(CCCNC(=O)c2cc3c(=O)n(C)c4ccccc4c3s2)CC1 | 63% | ? | -35% | 10µM* | · | ·
C/C(=N\Nc1cc(N2CCOCC2)nc(C)n1)c1cccc([N+](=O)[O-])c1 | -10% | 16µM* | -15% | 10µM* | 1% | 6%
Cc1cccc(NC(=O)c2oc3ccccc3c2NC(=O)Cc2coc3ccc(C(C)C)cc23)c1 | -17% | ? | -13% | ? | · | ·
CC(=O)Oc1ccccc1C(=O)N(C1CCCCC1)C1CCCCC1 | ? | 23µM* | -32% | 13µM* | -29% | -30%
Cc1cccc(NC(=O)C2CC(=O)n3cnnc3S2)c1 (stereo unspecified) | ? | 4.6µM* | 0% | 5.8µM* | -2% | 0%
O=C(c1cccc(NS(=O)(=O)c2ccc(F)c(F)c2)c1)N1CCN(Cc2ccccc2)CC1 | -20% | ? | 5% | ? | -2% | -7%
Cc1ccccc1-c1cc2nc(NCc3ccc4occc4c3)n(C)c(=O)c2s1 | ? | 18µM* | -2% | ? | 23% | 23%
CCC(C)Sc1ccc([C@@H]2[C@@H]3C(=O)N(C)C(=O)[C@@H]3[C@]3(C(=O)OC)CCCCN23)cc1 (stereo partly specified) | 1% | 18µM* | -24% | ? | 2% | 4%
Cc1ccc(NC(=O)CCNS(=O)(=O)c2ccccc2)c(C(=O)c2ccccc2)c1 | -12% | 21µM* | -1% | ? | 0% | -2%
Cc1c(S(=O)(=O)N2CCN(C(c3ccccc3)c3ccccc3)CC2)c(=O)n(C)c(=O)n1C | -10% | ? | -18% | ? | 0% | -5%
O=C(NCCCN1CCCCCC1)c1ccc2c(c1)NC(=O)C(N1CCOCC1)S2 (stereo unspecified) | 12% | 3% | 1% | -7% | 13% | 5%
Cc1ccc(NC(=O)CCS(=O)(=O)c2cc(Br)cc3c2N(C(=O)C2CC2)CC3)cc1 | 2% | 12% | 2% | 0% | · | ·
COc1ccc(CNC(=O)CS(=O)(=O)Cc2nc(-c3cccc(OC)c3)oc2C)cc1 | -9% | ? | -30% | ? | 0% | -14%
